# Legend:
# Assay in all cases: DAPPL (digital affinity profiling via proximity ligation, sequencing); 10 mM Tris-HCl pH 7.5, 50 mM NaCl, 1 mM DTT, 4% glycerol, room temperature, 30 min; GST-TFs on glutathione beads, 16-mer random dsDNA library, 0.1% formaldehyde crosslink after washing; high values mean tight binding
# FLI1 = biological target: T1, FLI1 (Homo sapiens, UniProt Q01543 1-452); details: protein: recombinant; tags: N-terminal GST; dsDNA, one strand shown
# T1 sequence: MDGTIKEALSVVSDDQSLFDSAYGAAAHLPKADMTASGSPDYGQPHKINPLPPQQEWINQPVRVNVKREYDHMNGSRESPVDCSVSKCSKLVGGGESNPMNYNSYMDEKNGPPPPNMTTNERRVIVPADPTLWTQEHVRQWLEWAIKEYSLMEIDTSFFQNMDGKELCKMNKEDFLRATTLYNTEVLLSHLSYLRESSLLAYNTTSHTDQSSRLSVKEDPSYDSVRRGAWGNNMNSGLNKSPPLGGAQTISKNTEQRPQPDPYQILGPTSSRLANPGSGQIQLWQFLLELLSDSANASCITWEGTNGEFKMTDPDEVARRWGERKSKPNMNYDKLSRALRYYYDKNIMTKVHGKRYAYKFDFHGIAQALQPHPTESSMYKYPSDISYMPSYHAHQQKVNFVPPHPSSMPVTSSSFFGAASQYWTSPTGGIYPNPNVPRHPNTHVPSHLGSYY
# How it was run: (§1)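 GST fusions of human transcription factors were expressed in yeast and captured with glutathione beads. Once given DNA barcodes and pooled alongside a tag-only sample, they were incubated for 30 min at room temperature with 200 nmole of a random double-stranded 16-mer DNA library in Tris/NaCl/DTT/glycerol buffer, then washed, crosslinked (0.1% formaldehyde), proximity-ligated, PCR-amplified and sequenced on an Illumina NextSeq500. The binding signal of each hexamer is its read frequency for a factor divided by its frequency for the tag-only sample.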
# ELK1 = biological target: T2, ELK1 (Homo sapiens, UniProt P19419 1-428); details: protein: recombinant; tags: N-terminal GST; dsDNA, one strand shown
# T2 sequence: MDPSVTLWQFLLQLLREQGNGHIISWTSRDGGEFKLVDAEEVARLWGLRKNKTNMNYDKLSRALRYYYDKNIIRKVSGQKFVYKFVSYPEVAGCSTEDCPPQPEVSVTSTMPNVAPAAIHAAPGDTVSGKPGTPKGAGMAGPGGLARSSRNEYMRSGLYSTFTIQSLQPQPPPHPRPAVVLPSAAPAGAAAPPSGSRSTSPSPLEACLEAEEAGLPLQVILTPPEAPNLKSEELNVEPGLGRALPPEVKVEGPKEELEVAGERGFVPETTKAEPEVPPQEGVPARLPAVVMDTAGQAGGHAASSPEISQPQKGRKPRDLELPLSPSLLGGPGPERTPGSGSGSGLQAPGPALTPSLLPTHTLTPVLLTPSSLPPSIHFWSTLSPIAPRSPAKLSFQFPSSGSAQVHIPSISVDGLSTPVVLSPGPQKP
# How it was run: as §1
# GABPA = biological target: T3, GABPA (Homo sapiens, UniProt Q06546 1-454); details: protein: recombinant; tags: N-terminal GST; dsDNA, one strand shown
# T3 sequence: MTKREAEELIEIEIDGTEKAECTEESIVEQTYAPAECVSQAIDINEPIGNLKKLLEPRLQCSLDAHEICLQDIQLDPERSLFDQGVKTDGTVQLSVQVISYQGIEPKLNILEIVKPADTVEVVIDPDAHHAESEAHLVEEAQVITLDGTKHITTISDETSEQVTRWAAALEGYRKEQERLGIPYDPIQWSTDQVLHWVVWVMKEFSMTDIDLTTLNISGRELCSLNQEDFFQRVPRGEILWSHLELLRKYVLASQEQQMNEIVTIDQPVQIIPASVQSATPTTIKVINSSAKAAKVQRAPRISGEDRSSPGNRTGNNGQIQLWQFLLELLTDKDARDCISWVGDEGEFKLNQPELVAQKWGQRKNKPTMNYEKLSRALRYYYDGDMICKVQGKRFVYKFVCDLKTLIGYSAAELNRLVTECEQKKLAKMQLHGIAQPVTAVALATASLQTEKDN
# How it was run: as §1
# ERG = biological target: T4, ERG (Homo sapiens, UniProt P11308 1-479); details: protein: recombinant; tags: N-terminal GST; dsDNA, one strand shown
# T4 sequence: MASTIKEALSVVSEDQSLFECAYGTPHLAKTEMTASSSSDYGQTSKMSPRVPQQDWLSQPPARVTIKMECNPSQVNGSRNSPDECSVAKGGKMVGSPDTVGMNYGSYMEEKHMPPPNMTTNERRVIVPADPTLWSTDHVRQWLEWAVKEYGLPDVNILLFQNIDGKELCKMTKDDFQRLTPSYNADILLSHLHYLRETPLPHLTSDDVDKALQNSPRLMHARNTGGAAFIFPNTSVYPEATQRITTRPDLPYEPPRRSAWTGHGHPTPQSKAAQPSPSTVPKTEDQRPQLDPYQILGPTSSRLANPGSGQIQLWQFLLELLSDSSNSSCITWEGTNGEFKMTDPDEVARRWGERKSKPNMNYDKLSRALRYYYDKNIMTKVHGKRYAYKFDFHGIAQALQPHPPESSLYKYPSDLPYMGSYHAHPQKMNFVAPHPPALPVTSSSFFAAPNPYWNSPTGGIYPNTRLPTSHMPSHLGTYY
# How it was run: as §1
# ELF1 = ELF1 (Homo sapiens, UniProt P32519 1-619); details: protein: recombinant; tags: N-terminal GST; dsDNA, one strand shown
# How it was run: as §1
# EHF = biological target: T5, EHF (Homo sapiens, UniProt Q9NZC4 1-300); details: protein: recombinant; tags: N-terminal GST; dsDNA, one strand shown
# T5 sequence: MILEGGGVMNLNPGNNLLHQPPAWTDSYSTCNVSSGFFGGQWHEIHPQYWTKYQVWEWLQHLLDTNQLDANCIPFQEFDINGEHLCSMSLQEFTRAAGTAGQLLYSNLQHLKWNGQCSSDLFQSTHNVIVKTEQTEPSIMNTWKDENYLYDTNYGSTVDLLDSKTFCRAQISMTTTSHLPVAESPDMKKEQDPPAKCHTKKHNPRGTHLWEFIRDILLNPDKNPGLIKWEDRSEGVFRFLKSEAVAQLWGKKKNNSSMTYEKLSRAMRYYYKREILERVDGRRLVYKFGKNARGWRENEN
# How it was run: as §1
# SPI1 = SPI1 (Homo sapiens, UniProt P17947 1-270); details: protein: recombinant; tags: N-terminal GST; dsDNA, one strand shown
# How it was run: as §1
# SPIB = SPIB (Homo sapiens, UniProt Q01892 1-262); details: protein: recombinant; tags: N-terminal GST; dsDNA, one strand shown
# How it was run: as §1
# ELK3 = biological target: T6, ELK3 (Homo sapiens, UniProt P41970 1-407); details: protein: recombinant; tags: N-terminal GST; dsDNA, one strand shown
# T6 sequence: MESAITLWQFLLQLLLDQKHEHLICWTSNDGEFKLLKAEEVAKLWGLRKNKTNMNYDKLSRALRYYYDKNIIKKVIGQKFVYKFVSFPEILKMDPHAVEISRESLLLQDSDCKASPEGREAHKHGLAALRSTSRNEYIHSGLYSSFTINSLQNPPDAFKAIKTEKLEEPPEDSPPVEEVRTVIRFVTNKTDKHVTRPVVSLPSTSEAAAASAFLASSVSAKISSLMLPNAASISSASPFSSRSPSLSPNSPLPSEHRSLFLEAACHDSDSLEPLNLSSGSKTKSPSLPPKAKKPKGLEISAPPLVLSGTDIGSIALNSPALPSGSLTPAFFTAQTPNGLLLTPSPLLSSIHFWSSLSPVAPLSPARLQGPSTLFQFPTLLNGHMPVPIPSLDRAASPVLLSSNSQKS
# How it was run: as §1
# FEV = biological target: T7, FEV (Homo sapiens, UniProt Q99581 1-238); details: protein: recombinant; tags: N-terminal GST; dsDNA, one strand shown
# T7 sequence: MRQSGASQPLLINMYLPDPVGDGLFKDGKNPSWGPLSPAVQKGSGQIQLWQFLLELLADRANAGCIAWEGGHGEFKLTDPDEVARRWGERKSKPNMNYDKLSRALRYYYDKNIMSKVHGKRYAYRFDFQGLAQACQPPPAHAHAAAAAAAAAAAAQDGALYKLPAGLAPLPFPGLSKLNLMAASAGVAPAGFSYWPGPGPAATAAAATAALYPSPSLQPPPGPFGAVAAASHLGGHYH
# How it was run: as §1
# ETV5 = ETV5 (Homo sapiens, UniProt P41161 1-510); details: protein: recombinant; tags: N-terminal GST; dsDNA, one strand shown
# How it was run: as §1
# HSF1 = HSF1 (Homo sapiens, UniProt Q00613 1-529); details: protein: recombinant; tags: N-terminal GST; chain copies: 3; dsDNA, one strand shown
# How it was run: as §1
# SPIC = biological target: T8, SPIC (Homo sapiens, UniProt Q8N5J4 1-248); details: protein: recombinant; tags: N-terminal GST; dsDNA, one strand shown
# T8 sequence: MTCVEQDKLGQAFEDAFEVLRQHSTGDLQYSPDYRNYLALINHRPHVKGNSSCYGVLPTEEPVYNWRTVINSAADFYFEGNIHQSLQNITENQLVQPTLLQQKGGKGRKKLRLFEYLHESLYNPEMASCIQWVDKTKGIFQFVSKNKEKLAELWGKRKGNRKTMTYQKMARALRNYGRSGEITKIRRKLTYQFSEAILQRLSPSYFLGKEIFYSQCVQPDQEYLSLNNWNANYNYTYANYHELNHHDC
# How it was run: as §1
# ELF4 = ELF4 (Homo sapiens, UniProt Q99607 1-663); details: protein: recombinant; tags: N-terminal GST; dsDNA, one strand shown
# How it was run: as §1
# ELK4 = biological target: T9, ELK4 (Homo sapiens, UniProt P28324-2 1-405); details: protein: recombinant; tags: N-terminal GST; dsDNA, one strand shown
# T9 sequence: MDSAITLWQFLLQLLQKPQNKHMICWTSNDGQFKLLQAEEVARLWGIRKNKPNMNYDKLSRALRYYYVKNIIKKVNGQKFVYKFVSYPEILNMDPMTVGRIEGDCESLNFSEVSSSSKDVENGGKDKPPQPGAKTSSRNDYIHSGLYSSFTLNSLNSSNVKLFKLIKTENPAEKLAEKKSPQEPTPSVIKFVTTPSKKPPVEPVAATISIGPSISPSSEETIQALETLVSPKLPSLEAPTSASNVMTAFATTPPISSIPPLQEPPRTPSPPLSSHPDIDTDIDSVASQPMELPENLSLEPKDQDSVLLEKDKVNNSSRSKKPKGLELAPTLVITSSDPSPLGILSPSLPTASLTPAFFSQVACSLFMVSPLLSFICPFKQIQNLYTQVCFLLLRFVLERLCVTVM
# How it was run: as §1
# ETV2 = biological target: T10, ETV2 (Homo sapiens, UniProt O00321 1-342); details: protein: recombinant; tags: N-terminal GST; dsDNA, one strand shown
# T10 sequence: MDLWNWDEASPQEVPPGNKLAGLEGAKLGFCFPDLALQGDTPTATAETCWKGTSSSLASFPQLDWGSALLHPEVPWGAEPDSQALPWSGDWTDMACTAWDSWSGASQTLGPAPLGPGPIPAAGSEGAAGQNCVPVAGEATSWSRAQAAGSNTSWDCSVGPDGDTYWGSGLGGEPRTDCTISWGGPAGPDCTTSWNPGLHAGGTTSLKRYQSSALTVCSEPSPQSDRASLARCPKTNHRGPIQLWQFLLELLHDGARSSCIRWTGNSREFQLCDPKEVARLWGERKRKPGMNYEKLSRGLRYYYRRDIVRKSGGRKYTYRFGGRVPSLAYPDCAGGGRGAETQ
# How it was run: as §1
# ELF3 = biological target: T11, ELF3 (Homo sapiens, UniProt P78545 1-371); details: protein: recombinant; tags: N-terminal GST; dsDNA, one strand shown
# T11 sequence: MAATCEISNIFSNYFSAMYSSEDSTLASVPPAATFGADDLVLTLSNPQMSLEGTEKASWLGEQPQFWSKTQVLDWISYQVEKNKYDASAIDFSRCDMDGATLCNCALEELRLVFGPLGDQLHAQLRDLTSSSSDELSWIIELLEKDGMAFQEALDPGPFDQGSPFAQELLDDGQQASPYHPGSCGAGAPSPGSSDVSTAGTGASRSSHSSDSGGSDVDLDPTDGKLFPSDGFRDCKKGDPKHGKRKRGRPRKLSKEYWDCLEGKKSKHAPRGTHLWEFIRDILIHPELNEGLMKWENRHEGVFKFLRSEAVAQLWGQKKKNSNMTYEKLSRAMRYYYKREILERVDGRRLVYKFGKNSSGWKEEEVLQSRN
# How it was run: as §1
# CRX = CRX (Homo sapiens, UniProt O43186 1-299); details: protein: recombinant; tags: N-terminal GST; dsDNA, one strand shown
# How it was run: as §1
# ETV1 = ETV1 (Homo sapiens, UniProt P50549 1-477); details: protein: recombinant; tags: N-terminal GST; dsDNA, one strand shown
# How it was run: as §1
# Chain of ELF4 (Q99607 whole entry): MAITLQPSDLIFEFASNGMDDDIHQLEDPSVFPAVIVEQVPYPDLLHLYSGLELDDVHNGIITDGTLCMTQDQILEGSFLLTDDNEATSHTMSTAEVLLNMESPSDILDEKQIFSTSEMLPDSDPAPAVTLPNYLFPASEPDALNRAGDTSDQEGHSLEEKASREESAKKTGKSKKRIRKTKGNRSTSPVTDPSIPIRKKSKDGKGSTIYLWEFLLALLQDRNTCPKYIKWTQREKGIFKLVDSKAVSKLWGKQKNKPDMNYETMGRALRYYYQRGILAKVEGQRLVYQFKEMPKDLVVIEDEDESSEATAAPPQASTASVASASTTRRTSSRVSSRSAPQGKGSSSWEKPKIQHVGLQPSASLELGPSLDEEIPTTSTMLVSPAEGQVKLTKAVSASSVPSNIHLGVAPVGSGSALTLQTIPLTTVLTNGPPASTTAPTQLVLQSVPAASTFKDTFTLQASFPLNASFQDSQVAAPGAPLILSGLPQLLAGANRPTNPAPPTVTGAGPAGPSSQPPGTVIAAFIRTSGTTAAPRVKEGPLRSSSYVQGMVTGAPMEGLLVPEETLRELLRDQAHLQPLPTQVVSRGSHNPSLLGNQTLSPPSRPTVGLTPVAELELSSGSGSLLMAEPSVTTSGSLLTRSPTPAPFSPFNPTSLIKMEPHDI
# Chain of ETV5 (P41161 whole entry): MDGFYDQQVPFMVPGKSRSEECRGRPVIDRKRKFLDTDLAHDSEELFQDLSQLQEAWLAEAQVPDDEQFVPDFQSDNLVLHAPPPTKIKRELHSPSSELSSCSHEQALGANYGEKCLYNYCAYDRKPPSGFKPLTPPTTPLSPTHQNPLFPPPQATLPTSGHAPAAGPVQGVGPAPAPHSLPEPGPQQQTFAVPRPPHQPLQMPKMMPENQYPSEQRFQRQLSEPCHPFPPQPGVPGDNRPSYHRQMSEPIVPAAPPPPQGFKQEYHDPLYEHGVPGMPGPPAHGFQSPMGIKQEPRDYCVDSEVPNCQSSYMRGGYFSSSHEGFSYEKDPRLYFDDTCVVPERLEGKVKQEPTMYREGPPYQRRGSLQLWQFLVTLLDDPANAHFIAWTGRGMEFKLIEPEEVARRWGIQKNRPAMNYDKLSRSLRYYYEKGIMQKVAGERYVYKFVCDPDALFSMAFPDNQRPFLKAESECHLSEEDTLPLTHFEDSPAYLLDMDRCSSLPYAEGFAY
# Chain of ETV1 (P50549 whole entry): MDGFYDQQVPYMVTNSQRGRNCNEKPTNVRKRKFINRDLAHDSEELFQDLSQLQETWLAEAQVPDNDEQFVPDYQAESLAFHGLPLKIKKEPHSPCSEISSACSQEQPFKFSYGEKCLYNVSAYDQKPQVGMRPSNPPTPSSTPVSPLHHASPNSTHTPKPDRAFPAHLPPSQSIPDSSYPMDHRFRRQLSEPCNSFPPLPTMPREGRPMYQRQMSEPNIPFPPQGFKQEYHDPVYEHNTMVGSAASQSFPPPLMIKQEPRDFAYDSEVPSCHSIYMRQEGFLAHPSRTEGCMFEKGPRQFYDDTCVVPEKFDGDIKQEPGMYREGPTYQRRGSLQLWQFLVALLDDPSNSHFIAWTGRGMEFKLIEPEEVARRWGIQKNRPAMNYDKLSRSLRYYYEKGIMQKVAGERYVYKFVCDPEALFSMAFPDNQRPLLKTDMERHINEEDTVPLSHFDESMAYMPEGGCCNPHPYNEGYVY
# Chain of SPIB (Q01892 whole entry): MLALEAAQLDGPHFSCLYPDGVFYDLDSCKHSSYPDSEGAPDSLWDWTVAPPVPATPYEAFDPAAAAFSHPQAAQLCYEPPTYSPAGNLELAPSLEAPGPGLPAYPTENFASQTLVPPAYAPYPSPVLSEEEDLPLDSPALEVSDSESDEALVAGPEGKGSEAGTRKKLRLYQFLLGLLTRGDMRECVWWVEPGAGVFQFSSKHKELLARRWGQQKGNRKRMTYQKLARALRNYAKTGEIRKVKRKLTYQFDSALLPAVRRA
# Chain of ELF1 (P32519 whole entry): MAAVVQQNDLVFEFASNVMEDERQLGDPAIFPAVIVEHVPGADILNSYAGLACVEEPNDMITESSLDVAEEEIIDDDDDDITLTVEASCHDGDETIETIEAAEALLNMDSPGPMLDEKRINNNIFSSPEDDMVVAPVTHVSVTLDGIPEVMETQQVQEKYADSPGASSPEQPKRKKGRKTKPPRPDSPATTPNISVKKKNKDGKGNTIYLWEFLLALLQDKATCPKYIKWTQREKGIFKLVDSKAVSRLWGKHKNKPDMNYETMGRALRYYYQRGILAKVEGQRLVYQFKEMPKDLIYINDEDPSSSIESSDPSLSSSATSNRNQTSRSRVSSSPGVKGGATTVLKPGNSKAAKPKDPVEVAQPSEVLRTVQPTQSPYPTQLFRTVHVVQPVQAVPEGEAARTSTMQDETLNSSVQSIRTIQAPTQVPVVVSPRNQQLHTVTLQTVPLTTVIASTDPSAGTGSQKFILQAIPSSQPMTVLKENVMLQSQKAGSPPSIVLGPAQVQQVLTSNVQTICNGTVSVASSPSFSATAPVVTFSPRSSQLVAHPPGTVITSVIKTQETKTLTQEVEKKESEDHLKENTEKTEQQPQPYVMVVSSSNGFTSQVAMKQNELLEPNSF
# Chain of CRX (O43186 whole entry): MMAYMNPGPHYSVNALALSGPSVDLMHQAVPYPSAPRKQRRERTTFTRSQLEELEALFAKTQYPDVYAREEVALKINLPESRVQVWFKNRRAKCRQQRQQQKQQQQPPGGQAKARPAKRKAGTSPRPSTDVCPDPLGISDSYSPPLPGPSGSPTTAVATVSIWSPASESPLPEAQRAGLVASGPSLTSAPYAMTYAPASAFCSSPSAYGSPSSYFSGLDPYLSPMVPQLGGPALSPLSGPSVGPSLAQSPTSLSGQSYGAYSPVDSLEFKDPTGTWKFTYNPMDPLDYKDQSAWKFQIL
# Chain of HSF1 (Q00613 whole entry): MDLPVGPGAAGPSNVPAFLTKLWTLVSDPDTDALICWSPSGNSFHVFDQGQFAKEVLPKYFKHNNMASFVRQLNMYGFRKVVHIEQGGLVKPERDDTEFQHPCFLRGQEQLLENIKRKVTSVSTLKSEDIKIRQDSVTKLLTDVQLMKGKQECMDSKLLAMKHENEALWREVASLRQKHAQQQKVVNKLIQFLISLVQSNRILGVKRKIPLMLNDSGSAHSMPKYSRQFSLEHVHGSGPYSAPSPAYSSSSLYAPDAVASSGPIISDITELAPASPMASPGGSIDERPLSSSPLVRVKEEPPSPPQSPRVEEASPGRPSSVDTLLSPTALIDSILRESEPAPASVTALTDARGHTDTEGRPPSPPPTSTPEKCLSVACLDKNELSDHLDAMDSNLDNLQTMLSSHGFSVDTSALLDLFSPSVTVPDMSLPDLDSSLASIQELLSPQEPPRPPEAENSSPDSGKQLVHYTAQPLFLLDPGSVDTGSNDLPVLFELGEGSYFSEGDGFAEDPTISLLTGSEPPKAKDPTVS
sequence,measurement,setting,value
TTTGTG,binding signal,FLI1,"1.31 fold enrichment (6-mer frequency, TF over GST control)"
same,binding signal,ELK1,"1.2 fold enrichment (6-mer frequency, TF over GST control)"
same,binding signal,GABPA,"1.13 fold enrichment (6-mer frequency, TF over GST control)"
same,binding signal,ERG,"1.14 fold enrichment (6-mer frequency, TF over GST control)"
same,binding signal,ELF1,"1.09 fold enrichment (6-mer frequency, TF over GST control)"
same,binding signal,EHF,"1.15 fold enrichment (6-mer frequency, TF over GST control)"
same,binding signal,SPI1,"1.12 fold enrichment (6-mer frequency, TF over GST control)"
same,binding signal,SPIB,"1.09 fold enrichment (6-mer frequency, TF over GST control)"
same,binding signal,ELK3,"1.17 fold enrichment (6-mer frequency, TF over GST control)"
same,binding signal,FEV,"1.23 fold enrichment (6-mer frequency, TF over GST control)"
same,binding signal,ETV5,"1.17 fold enrichment (6-mer frequency, TF over GST control)"
same,binding signal,HSF1,"1.12 fold enrichment (6-mer frequency, TF over GST control)"
same,binding signal,SPIC,"1.15 fold enrichment (6-mer frequency, TF over GST control)"
same,binding signal,ELF4,"1.19 fold enrichment (6-mer frequency, TF over GST control)"
same,binding signal,ELK4,"1.38 fold enrichment (6-mer frequency, TF over GST control)"
same,binding signal,ETV2,"1.25 fold enrichment (6-mer frequency, TF over GST control)"
same,binding signal,ELF3,"1.27 fold enrichment (6-mer frequency, TF over GST control)"
same,binding signal,CRX,"1.29 fold enrichment (6-mer frequency, TF over GST control)"
same,binding signal,ETV1,"1.1 fold enrichment (6-mer frequency, TF over GST control)"

# Source: publication PMC7862700, “An all-to-all approach to the identification of sequence-specific readers for epigenetic DNA modifications on cytosine”
